Data reported in the supplement of paper PMC6555819.

Columns and labels:
Assay in all cases: PBM binding z-score (relative to random genomic background probes); higher = stronger binding; sequences stand for … in GC…GCGATTGACAGCGTAGAATGAAGG
[1] = tested on: RARb homodimer (NR concentration 270 nM)
Summary of the method: (§1)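 Custom Agilent 4×180K protein-binding microarrays carried double-stranded probes, each with a 34-nt variable region. These regions held direct-repeat seeds, single-nucleotide variants, half-site ablations and random human genomic background sequences. Ligand-free nuclear receptor dimers were incubated on the arrays for 1 h, antibodies against each partner (one per run) detected binding, and scanned fluorescence was regression-normalized. Binding z-scores take the random background probes as reference.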

[2] = tested on: RARg:RXRa (NR concentration 270 nM, RXRa partner concentration 90 nM)
Summary of the method: as §1

[3] = tested on: RARg homodimer (NR concentration 270 nM)
Summary of the method: as §1

[4] = tested on: RXRa DBDmut IVT, anti-RXR (DBD mutation: RXRa K156A/R161A, NR concentration 90 nM)
Summary of the method: as §1

[5] = tested on: RXRa homodimer (NR concentration 180 nM)
Summary of the method: as §1

[6] = tested on: THRa:RXRa (NR concentration 90 nM, RXRa partner concentration 90 nM)
Summary of the method: as §1

[7] = tested on: THRa homodimer (NR concentration 90 nM)
Summary of the method: as §1

[8] = tested on: VDR homodimer (NR concentration 270 nM)
Summary of the method: as §1

| Sequence | PBM binding z-score [1] | PBM binding z-score [2] | PBM binding z-score [3] | PBM binding z-score [4] | PBM binding z-score [5] | PBM binding z-score [6] | PBM binding z-score [7] | PBM binding z-score [8] |
| --- | --- | --- | --- | --- | --- | --- | --- | --- |
| ACTACAGGGTCATCGTAGGCCAGAGTACGCACAG | 3.45 | 5.52 | 5.09 | 3.26 | 5.9 | 4.64 | 1.27 | 3.36 |
| CGAACTAGGTCATCCCGGACAGTGAATACATTGA | 2.84 | 3.68 | 4.66 | 2.33 | 2.6 | 2.86 | 1.4 | 1.91 |
| CCTACTGGGCCGAAGGTCATTGATTCCAATGCTC | 3.08 | 2.93 | 2.53 | 0.398 | 3.01 | 1.99 | 0.19 | 1.46 |
| TAGCCTAGGTCATTGGGACAGTATAGTACGCATC | 2.92 | 3.97 | 4.51 | 1.52 | 3.13 | 2.95 | 1.14 | 1.44 |
| TCTGCTAGGTCAGTTGGTCAGATAACGAGCTGCC | 2.62 | 2.67 | 3.55 | 0.564 | 1.03 | 1.38 | 0.154 | -0.455 |
| CGTACAAGGTCAGCAGGTCAGTGAAAGCGACGTG | 5.11 | 6.42 | 6.72 | 3.07 | 5.36 | 3.93 | 2.42 | 1.68 |
| CGTCCAAGGTCATAGGAGGTCAGGGAAGACAGAT | 5.2 | 6.79 | 7.15 | 3.89 | 6.99 | 5.41 | 3.54 | 4.28 |
| CTCGAAAGGTCGTGCGCAGGTGAGTATACCAAAC | 2.93 | 5.81 | 3.83 | 1.76 | 5.1 | 3.58 | 0.11 | 0.912 |
| CCAGACAGGTGAGAAGGTAACTCCGCCTCGATTA | 0.57 | 0.45 | 0.417 | -0.0199 | 0.0477 | 0.0136 | 0.252 | -0.0348 |
| TAGCCTAGGTCATTCAGGGGCGAGTATAGAAAGC | 2.77 | 4.27 | 3.93 | 2.29 | 2.79 | 4.54 | 0.866 | 1.68 |
| GCTTACGGTTCAAAGGTTATAGCATGAATAGAAT | 1.54 | 3.57 | 1.39 | 2.62 | 7.16 | 2.59 | 0.09 | 2.52 |
| CCGAGTAGGTTATGGGGTATTCAGGCAACGGTGA | 0.841 | 0.46 | 0.562 | 0.0146 | 0.873 | 0.963 | 1.05 | 0.274 |
| GGAACGAGGGCATTCGAGTTGAGAGCATGGCGAT | 0.91 | 1.14 | 1.31 | 2.99 | 1.05 | 3.58 | -0.815 | 2.68 |
| CCTACTGGGCCATCAGGTCGTTGATATCAACGTT | 0.879 | 0.238 | 0.401 | 0.0318 | 0.133 | 1.42 | 1.06 | 0.424 |
| CCTCGGAGGATAGAAGGTCAGAGCTGTCCGCTTT | 2.9 | 2.17 | 2.05 | -0.11 | 1.52 | 1.66 | -0.386 | -0.101 |
| CCGACTGGGGCAGAAAGGTTACCAAACCATCCGG | 2.23 | 1.52 | 1.35 | -0.609 | 1.66 | 0.905 | -0.598 | -0.377 |
| GGAACGAGGCCAAGTTGATAGCAGAGTTTGATGG | 0.533 | 0.334 | 1.03 | 1.18 | -0.0996 | 0.407 | -0.535 | 0.778 |
| GCCGCTAGGTCAACTGATGGTCAGCTAAAGCTCG | 3.66 | 5.19 | 5.22 | 1.45 | 2.97 | 2.97 | 0.878 | -0.321 |
| ACAGACAGGTGAGTGAAGGGAACTCAGCTGGACG | -0.231 | 0.199 | 0.0505 | -0.777 | 0.39 | 0.0282 | -0.679 | -0.331 |
| TCAGACAGGTGAAGGTATCTCAGGTACGCAGTCG | 0.873 | 0.518 | 0.586 | 1.55 | 0.95 | 1.2 | 0.503 | 0.113 |
| ACTAGCGGGCCAAGGGTCACTCAAGATTAGTCCG | 3.7 | 3.9 | 3.71 | 0.364 | 4 | 2.62 | -0.0687 | 1.07 |
| CCTAGCAGGCCAGGGTCACGCAAGCATTTCGCTT | 3.51 | 4.73 | 3.74 | 0.0811 | 5.81 | 3.6 | 1.62 | 1.53 |
| TTACCAATGTGAAGGTCGTTGATCCCTCTGTAGA | 1.25 | 0.262 | 0.216 | 0.586 | 1.05 | 0.82 | 0.201 | 1.04 |
| CCTTCTAGGTCAATGGTCAGCTAAAGCAGCTCGC | 2.97 | 3.53 | 4.58 | 1.88 | 2.35 | 2.71 | 1.37 | 0.249 |
| CGAACTAGGTCATCCAGGAGAGTGAATACATTGA | 2.87 | 3.87 | 4.68 | 2.19 | 2.84 | 2.93 | 0.976 | 0.755 |
| TCTTGTAGATCAACAGGAGGTGAAGAAAGATCGA | 0.000947 | 0.381 | 0.0903 | 0.184 | 0.315 | 0.726 | -0.344 | -0.884 |
| TAGCCCAGGTCAGATCGGGCCAGTATACGCTATA | 2.03 | 2.82 | 3.39 | -0.536 | 1.77 | 4.22 | 0.917 | -0.0558 |
| AGAATGAGGTTACCGAAGATCAGGGAAACGCTTG | 0.586 | 2.27 | 1.76 | 1.5 | 2.87 | 3.05 | 0.672 | 0.193 |
